From PubChem BioAssay
Rab2A wt mod: changes GTP binding to wildtype dog Rab2A, up or down | P61105 | GST-Rab2 wt beads, Bodipy-GTP binding, flow cytometry | GTP binding activity, % at 10 µM | actives 0.19% (n = 190,000);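 active = GTP binding activity at least 20 points away from 100%, either lowered or raised; inconclusive = signal likely due to the compound's own green fluorescence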
HRas wt GTP bind: human HRas wildtype GTP binding, change in either direction; P01112; actives 0.14% (n = 190,000); GTP binding activity, % at 10 µM; GST-Ras wt beads, Bodipy-FL-GTP binding, flow cytometry; actives lie on both sides;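 active = GTP binding activity at least 20% away from the 100% baseline, either lowered as inhibitor or raised as activator; inconclusive = flagged as likely green fluorescent, judged across all proteins in the well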
Target sequence (P01112 whole entry, looked up): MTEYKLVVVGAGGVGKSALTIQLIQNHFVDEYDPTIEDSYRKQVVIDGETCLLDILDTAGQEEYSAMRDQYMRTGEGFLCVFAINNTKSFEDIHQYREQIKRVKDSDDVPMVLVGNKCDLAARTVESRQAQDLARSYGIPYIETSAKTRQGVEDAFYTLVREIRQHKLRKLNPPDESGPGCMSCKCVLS
Rab7 wt GTP bind: dog Rab7 wildtype GTP binding, inhibitors and activators; GST-Rab7 beads, fluorescent GTP binding, flow cytometry; actives lie on both sides; untreated = 100%, excess cold GTP = 0%; GTP binding activity (percent of control), % at 10 µM; AID 758; actives 0.055% (n = 190,000);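 active = fluorescent GTP binding to Rab7 beads changed by at least 20 points from the 100% baseline, either direction, mostly lower; inconclusive = compound itself probably fluorescent, or too few beads counted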;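 note: median green fluorescence of bound Bodipy-FL-GTP per Rab7 bead population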
Rac1 wt modul: human Rac1 wildtype GTP binding, inhibitors and activators | GST-Rac1 beads, fluorescent GTP binding, flow cytometry; actives lie on both sides; 0 = cold GTP competed, 100 = untreated | GTP binding activity (% of control), % at 10 µM | actives 0.27% (n = 190,000) | AID 757;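 active = GTP binding activity at least 20 points away from the 100% control level, either lower or higher; inconclusive = compound flagged as likely green fluorescent, judged across all proteins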
Rac1 mut GTP: human Rac1 activated mutant GTP binding change. P63000. GST-Rac1 activated beads, fluorescent GTP binding, flow cytometry; actives lie on both sides; 100% means binding = to untreated wells. percent activity (GTP binding), % at 10 µM. actives 0.11% (n = 190,000). AID 764;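 active = GTP binding at least 20 percentage points away from the 100% baseline, in either direction, so actives lie on both sides; inconclusive = Compound likely fluorescent itself, or too few beads counted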
Cdc42 wt GTP: changes GTP binding to wildtype human Cdc42. P60953. percent activity (GTP binding), % at 10 µM. actives 0.2% (n = 190,000). GST-Cdc42 beads, Bodipy-GTP binding, flow cytometry; actives lie on both sides. AID 761;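 active = percent activity GTP binding at least 20 points away from the 100% baseline, either down as inhibitor or up as activator; inconclusive = compound flagged as likely green fluorescent from well-wide comparison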;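 note: median bead fluorescence of bound Bodipy-FL-GTP at 100 nM; below 100% means less GTP binding so inhibitor and above means activator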
Target sequence (P60953 whole entry, looked up): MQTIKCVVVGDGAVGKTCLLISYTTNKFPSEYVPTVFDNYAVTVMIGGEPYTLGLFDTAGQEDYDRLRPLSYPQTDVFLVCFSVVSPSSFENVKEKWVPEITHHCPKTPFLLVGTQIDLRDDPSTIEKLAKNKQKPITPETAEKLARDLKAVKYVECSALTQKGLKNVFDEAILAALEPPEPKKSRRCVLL
Of the large screens only hits and unclear results are named; the others gave an inactive call; [ ] = remark or other dose. A selection: hits, their analogues and other compounds. The true share with any hit is near 0.4%.

CC(C)c1ccc(NC(=O)N2CCCC2C(=O)Nc2ccc(-n3cnnn3)cc2)cc1 (configuration not stated)	none
Nc1nn2c(-c3ccccc3)cc(=O)[nH]c2c1N=Nc1ccc(Br)cc1	Rab2A wt mod 75, Rac1 wt modul 76, Rac1 mut GTP 76, Cdc42 wt GTP 75
Cc1ccccc1C(=O)Nc1ccc2c(C#N)c3nc4ccccc4nc3n2c1	Rab2A wt mod 76, Rac1 wt modul 76
CC(=O)Nc1ccc(N2C(=O)c3ccc(C(=O)Nc4nnc(SCc5ccc(F)cc5)s4)cc3C2=O)cc1	HRas wt GTP bind 73
COc1ccc(-n2cc(-c3ccccc3)c3c(N4CCOCC4)ncnc32)cc1	none
O=[N+]([O-])c1cc(S(=O)(=O)NC2=NCCCCC2)ccc1NCC1CCCCC1	none
CC(NC(=O)Cn1cc(C(F)(F)F)ccc1=O)c1ccc(F)cc1 (configuration not stated)	none
COc1ccc(-c2c3c(nc4sc5c(=O)[nH]c(C)nc5c24)CCC3)cc1	Rab2A wt mod 76.0, Rac1 wt modul 76.0
CS(=O)(=O)c1ccc(C(=O)OCc2nnc(-c3ccccc3)o2)cc1[N+](=O)[O-]	Rac1 mut GTP 74.0, Cdc42 wt GTP 76.0
Clc1cnc(N/N=C/c2ccco2)c(Cl)c1	none
COc1ccc(-c2nnc(SCC(=O)c3cccs3)o2)cc1	Rab2A wt mod 60.0, HRas wt GTP bind 42.0, Rab7 wt GTP bind 59.0, Rac1 wt modul 58.0, Rac1 mut GTP 62.0, Cdc42 wt GTP 54.0
COc1cc(/C=N/NC(=O)c2sc(N)c(C#N)c2C)ccc1O	none
O=C(Nc1nnc(-c2ccc3c(c2)OCCO3)o1)c1ccc(Cc2ccccc2)cc1	Rac1 mut GTP 79.0
O=C(C#Cc1ccccc1)c1ccc([N+](=O)[O-])cc1	Rac1 mut GTP 77.0
COc1ccc(N/C=C/c2nc(SC)nnc2C)cc1	Rab2A wt mod 66, HRas wt GTP bind 69, Rac1 wt modul 64, Cdc42 wt GTP 67
C=CCN(C(=O)c1cccc(N2C(=O)C3CC=CC(C)C3C2=O)c1)c1ccccc1 (configuration not stated)	none
O=C(Nn1c(O)c(C=C2N=c3ccccc3=N2)sc1=S)c1ccc(Cl)cc1	none
O=C(O)CC/C(=C\c1ccc(N2CCOCC2)c([N+](=O)[O-])c1)c1nc2ccccc2s1	Rab2A wt mod 74.0, HRas wt GTP bind 77.0, Rac1 mut GTP 72.0, Cdc42 wt GTP 71.0
COc1cc2[nH]c(=S)nc(NCCc3ccc(C)cc3)c2cc1OC	Rab2A wt mod 49, HRas wt GTP bind 54, Rab7 wt GTP bind 69, Rac1 wt modul 49, Rac1 mut GTP 65, Cdc42 wt GTP 45
C=CCc1c(OC)ccc2ccc(=O)oc12	none
COc1ccc(-n2c(=S)[nH]c3c(oc4ccccc43)c2=O)cc1	none
CCCCCCCC(=O)NNC(=O)Cc1ccccc1	none
O=C(OCc1nnc(-c2ccccc2)o1)c1ccc(Cl)cc1	none
COc1cc([N+](=O)[O-])cc(/C=N/NC(=O)c2ccc(NC(=O)c3ccc(C)cc3)cc2)c1O	Rab2A wt mod 78
COc1cc(/C=N/Nc2nn3cnnc3c3ccccc23)ccc1O	Rab2A wt mod 72, HRas wt GTP bind 62, Rac1 wt modul 75, Rac1 mut GTP inconclusive, Cdc42 wt GTP 58
Cc1ccc(-c2csc(NC(=O)CSc3nc4ccccc4c(=O)n3CCCN(C)C)n2)cc1	none
O=C(NCC(c1cccs1)N1CCOCC1)c1ccc(Cl)c([N+](=O)[O-])c1 (configuration not stated)	none
CC(C)(C)NC(=O)CN(CCc1ccccc1)C(=O)c1csnn1	none
Fc1ccccc1COc1ccc2ccccc2c1CNc1nn[nH]n1	none
Cc1ccc(-c2csc3nc4c5ccccc5c(NCCCN(C)C)nn4c(=O)c23)cc1	Rab2A wt mod 77, HRas wt GTP bind 73, Rac1 wt modul 79, Cdc42 wt GTP 72
C(=N\Nc1nn2cnnc2c2ccccc12)/c1ccco1	Rab2A wt mod 72, HRas wt GTP bind 75, Cdc42 wt GTP 77
CC(=O)Nc1ccc(NC(=O)CCn2nnc3ccccc32)cc1	Rab2A wt mod 35.0, HRas wt GTP bind 32.0, Rab7 wt GTP bind 39.0
CSc1nc2ccc(NS(=O)(=O)c3c(Cl)cccc3Cl)cc2s1	Rab2A wt mod 78.0, Rac1 wt modul 79.0, Rac1 mut GTP 79.0
Cc1ccc(C(=O)Nn2c(O)c(C=C3N=c4ccccc4=N3)sc2=S)cc1	HRas wt GTP bind 73, Rac1 wt modul 72, Rac1 mut GTP 79, Cdc42 wt GTP 73
Cc1ccc(-n2[nH]c(C)c(C=Nc3ccc(Br)cn3)c2=O)cc1	none
CN1CCN(c2ccccc2NC(=O)c2ccc(-c3cccc([N+](=O)[O-])c3)o2)CC1	Rac1 wt modul 123.0[activator]
O=C(c1ccc(C(F)(F)F)cc1)C1CCCN(C(=O)CCN2CCCO2)C1 (configuration not stated)	none
Cc1sc2nc3ccc(NCc4ccco4)nn3c(=O)c2c1C	Rab2A wt mod 27, HRas wt GTP bind 34, Rab7 wt GTP bind 18, Rac1 wt modul 22, Rac1 mut GTP 30, Cdc42 wt GTP 28
Cc1cccc(N2CCN(C(=O)c3ccc(CNc4c(N5CCC(C)CC5)c(=O)c4=O)cc3)CC2C)c1 (configuration not stated)	none
COc1cc2[nH]c(=S)nc(NCCC(C)C)c2cc1OC	Rab2A wt mod 59, HRas wt GTP bind 64, Rac1 wt modul 52, Rac1 mut GTP 71, Cdc42 wt GTP 56
Cc1ccc(-n2c(=O)[nH]c3c(oc4ccccc43)c2=O)cc1	Rac1 wt modul 135[activator]
Cc1c(Cl)c([N+](=O)[O-])nn1Cc1ccc(C(=O)N/N=C\c2ccccn2)o1	Rac1 wt modul 75.0
CSc1nnc(-c2cc(Br)ccc2N=Cc2c(C)[nH]n(-c3ccccc3)c2=O)c(=O)[nH]1	Cdc42 wt GTP 78
Clc1ccc(Cn2ncc3c(N4CCOCC4)ncnc32)cc1	Rab2A wt mod 59
COc1ccc(N2CCN(c3ccc(Cl)nn3)CC2)cc1	none
COc1ccccc1Nc1nc(-c2c(C)nc3ncccn23)cs1	Rab2A wt mod 62.0, HRas wt GTP bind 62.0, Rac1 wt modul 63.0, Rac1 mut GTP 79.0, Cdc42 wt GTP 66.0
O=C(O)c1cc(-c2ccc(/C=C3/SC(=S)N(Cc4ccccc4)C3=O)o2)ccc1Cl	Rab2A wt mod 78, Rac1 wt modul 74, Rac1 mut GTP 77, Cdc42 wt GTP 76
O=C(Nc1nnc(CC(=O)N2CCOCC2)s1)c1cccs1	none
COc1ccc(CC2(CO)CCN(S(=O)(=O)c3c(C)nn(C)c3Cl)CC2)cc1	none
Cc1ccc(/C=N/NC(=O)c2ccc(Cn3cc([N+](=O)[O-])cn3)o2)cc1	none
O=C(c1ccc(Cl)cc1)N1CCCCC(Cl)C1=O (configuration not stated)	none
